Results published in ChEMBL document CHEMBL1961873, “Compounds: GSK PKIS; Assays: Nanosyn kinase panel” (2012).

Tests used:
[1] = target: Mitogen-activated protein kinase 3 (Homo sapiens) (UniProt P27361); settings: at 1 µM;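 note: values are mean percent inhibition of MAPK3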
[2] = target: SRSF protein kinase 3 (Homo sapiens) (UniProt Q9UPE1); settings: at 0.1 µM
[3] = target: SRSF protein kinase 3 (Homo sapiens) (UniProt Q9UPE1); settings: at 1 µM
[4] = target: Mitogen-activated protein kinase 14 (Homo sapiens) (UniProt Q16539); settings: at 0.1 µM
[5] = target: Mitogen-activated protein kinase 14 (Homo sapiens) (UniProt Q16539); settings: at 1 µM
[6] = target: Mitogen-activated protein kinase 11 (Homo sapiens) (UniProt Q15759); settings: at 0.1 µM
[7] = target: Mitogen-activated protein kinase 11 (Homo sapiens) (UniProt Q15759); settings: at 1 µM
[8] = target: T1, Mitogen-activated protein kinase 13 (Homo sapiens) (UniProt O15264); settings: at 0.1 µM
T1 sequence (whole entry): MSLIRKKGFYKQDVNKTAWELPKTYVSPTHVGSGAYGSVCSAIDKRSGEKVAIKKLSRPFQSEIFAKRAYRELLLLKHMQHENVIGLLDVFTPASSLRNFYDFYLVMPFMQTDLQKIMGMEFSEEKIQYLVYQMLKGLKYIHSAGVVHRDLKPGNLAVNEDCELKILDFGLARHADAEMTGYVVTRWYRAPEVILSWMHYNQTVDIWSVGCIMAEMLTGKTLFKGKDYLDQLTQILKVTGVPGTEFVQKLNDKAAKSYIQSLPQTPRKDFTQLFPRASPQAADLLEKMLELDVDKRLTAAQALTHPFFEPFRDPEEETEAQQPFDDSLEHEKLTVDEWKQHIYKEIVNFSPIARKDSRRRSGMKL

[9] = target: T1, Mitogen-activated protein kinase 13 (Homo sapiens); settings: at 1 µM
[10] = target: T2, Mitogen-activated protein kinase 12 (Homo sapiens) (UniProt P53778); settings: at 0.1 µM
T2 sequence (whole entry): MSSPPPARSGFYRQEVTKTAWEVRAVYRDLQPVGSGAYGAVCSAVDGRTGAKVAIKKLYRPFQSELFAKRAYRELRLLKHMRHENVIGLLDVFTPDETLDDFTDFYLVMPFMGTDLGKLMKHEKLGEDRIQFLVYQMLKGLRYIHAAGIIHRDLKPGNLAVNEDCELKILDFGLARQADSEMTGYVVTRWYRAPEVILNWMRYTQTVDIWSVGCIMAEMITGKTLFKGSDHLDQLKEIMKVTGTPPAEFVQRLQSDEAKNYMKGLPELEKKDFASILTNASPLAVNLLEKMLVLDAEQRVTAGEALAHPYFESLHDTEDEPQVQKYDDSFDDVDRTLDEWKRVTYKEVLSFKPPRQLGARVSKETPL

[11] = target: T2, Mitogen-activated protein kinase 12 (Homo sapiens); settings: at 1 µM
[12] = target: SRSF protein kinase 1 (Homo sapiens) (UniProt Q96SB4); settings: at 0.1 µM
[13] = target: SRSF protein kinase 1 (Homo sapiens) (UniProt Q96SB4); settings: at 1 µM
[14] = target: Phosphatidylinositol 4,5-bisphosphate 3-kinase catalytic subunit alpha isoform (Homo sapiens) (UniProt P42336); settings: at 0.1 µM
[15] = target: Phosphatidylinositol 4,5-bisphosphate 3-kinase catalytic subunit alpha isoform (Homo sapiens) (UniProt P42336); settings: at 1 µM
[16] = target: T3, Phosphatidylinositol 4,5-bisphosphate 3-kinase catalytic subunit delta isoform (Homo sapiens) (UniProt O00329); settings: at 0.1 µM
T3 sequence (whole entry): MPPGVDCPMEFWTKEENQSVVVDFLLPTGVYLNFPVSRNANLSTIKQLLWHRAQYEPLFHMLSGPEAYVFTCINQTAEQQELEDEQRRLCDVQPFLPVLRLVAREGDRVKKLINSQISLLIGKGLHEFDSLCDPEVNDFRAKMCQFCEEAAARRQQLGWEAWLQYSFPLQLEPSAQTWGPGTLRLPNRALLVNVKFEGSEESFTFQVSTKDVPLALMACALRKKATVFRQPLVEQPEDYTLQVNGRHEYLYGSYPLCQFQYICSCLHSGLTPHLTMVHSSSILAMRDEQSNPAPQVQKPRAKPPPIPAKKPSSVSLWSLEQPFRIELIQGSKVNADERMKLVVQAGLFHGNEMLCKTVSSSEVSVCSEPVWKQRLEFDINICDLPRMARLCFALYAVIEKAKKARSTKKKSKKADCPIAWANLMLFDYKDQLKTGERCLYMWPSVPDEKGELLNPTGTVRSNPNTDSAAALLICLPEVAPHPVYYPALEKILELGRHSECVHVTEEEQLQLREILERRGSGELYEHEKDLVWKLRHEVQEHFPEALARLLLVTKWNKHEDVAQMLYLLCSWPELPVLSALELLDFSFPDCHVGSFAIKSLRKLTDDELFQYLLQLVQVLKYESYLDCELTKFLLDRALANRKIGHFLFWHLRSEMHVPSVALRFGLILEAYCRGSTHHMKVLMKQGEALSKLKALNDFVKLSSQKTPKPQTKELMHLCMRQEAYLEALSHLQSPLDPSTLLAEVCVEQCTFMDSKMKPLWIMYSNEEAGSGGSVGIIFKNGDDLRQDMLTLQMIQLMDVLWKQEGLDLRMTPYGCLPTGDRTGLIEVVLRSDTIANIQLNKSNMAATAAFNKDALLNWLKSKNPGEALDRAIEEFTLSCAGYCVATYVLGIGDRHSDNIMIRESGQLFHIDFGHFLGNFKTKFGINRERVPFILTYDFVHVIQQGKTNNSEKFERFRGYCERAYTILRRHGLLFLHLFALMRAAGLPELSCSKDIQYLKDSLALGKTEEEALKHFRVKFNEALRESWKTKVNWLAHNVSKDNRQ

[17] = target: T3, Phosphatidylinositol 4,5-bisphosphate 3-kinase catalytic subunit delta isoform (Homo sapiens); settings: at 1 µM
[18] = target: Phosphatidylinositol 4-kinase beta (Homo sapiens) (UniProt Q9UBF8); settings: at 1 µM
[19] = target: Sphingosine kinase 1 (Homo sapiens) (UniProt Q9NYA1); settings: at 0.1 µM;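 note: mean percent inhibition of SPHK1 activity, measured within the GSK PKIS screening panel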
[20] = target: Phosphatidylinositol 4-kinase beta (Homo sapiens) (UniProt Q9UBF8); settings: at 0.1 µM

Chain of SRSF protein kinase 3 (Homo sapiens) (Q9UPE1 whole entry): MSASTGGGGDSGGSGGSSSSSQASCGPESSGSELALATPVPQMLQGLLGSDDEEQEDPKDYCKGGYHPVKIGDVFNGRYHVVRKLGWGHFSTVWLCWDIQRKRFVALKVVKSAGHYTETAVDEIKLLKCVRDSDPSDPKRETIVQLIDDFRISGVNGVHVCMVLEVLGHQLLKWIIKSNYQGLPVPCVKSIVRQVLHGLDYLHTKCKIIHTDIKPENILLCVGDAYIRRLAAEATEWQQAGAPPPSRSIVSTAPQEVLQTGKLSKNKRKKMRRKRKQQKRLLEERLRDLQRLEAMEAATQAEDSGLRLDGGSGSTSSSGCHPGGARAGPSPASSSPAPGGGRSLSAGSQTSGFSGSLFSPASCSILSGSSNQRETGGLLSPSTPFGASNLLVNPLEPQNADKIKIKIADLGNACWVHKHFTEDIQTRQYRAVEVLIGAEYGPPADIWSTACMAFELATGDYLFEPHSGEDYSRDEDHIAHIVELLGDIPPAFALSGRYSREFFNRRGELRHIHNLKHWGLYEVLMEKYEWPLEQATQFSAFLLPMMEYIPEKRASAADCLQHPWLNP
Chain of Sphingosine kinase 1 (Homo sapiens) (Q9NYA1 whole entry): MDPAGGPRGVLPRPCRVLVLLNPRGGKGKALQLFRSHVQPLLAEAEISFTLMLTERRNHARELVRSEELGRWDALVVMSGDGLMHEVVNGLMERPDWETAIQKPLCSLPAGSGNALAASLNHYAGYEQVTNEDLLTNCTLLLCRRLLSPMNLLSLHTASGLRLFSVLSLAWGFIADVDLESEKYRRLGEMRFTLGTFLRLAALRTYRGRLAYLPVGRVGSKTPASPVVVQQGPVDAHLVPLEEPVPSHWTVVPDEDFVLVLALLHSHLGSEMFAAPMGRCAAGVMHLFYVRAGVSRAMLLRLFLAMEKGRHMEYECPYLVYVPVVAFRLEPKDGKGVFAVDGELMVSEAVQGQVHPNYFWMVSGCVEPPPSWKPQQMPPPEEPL
Chain of Phosphatidylinositol 4,5-bisphosphate 3-kinase catalytic subunit alpha isoform (Homo sapiens) (P42336 whole entry, canonical isoform): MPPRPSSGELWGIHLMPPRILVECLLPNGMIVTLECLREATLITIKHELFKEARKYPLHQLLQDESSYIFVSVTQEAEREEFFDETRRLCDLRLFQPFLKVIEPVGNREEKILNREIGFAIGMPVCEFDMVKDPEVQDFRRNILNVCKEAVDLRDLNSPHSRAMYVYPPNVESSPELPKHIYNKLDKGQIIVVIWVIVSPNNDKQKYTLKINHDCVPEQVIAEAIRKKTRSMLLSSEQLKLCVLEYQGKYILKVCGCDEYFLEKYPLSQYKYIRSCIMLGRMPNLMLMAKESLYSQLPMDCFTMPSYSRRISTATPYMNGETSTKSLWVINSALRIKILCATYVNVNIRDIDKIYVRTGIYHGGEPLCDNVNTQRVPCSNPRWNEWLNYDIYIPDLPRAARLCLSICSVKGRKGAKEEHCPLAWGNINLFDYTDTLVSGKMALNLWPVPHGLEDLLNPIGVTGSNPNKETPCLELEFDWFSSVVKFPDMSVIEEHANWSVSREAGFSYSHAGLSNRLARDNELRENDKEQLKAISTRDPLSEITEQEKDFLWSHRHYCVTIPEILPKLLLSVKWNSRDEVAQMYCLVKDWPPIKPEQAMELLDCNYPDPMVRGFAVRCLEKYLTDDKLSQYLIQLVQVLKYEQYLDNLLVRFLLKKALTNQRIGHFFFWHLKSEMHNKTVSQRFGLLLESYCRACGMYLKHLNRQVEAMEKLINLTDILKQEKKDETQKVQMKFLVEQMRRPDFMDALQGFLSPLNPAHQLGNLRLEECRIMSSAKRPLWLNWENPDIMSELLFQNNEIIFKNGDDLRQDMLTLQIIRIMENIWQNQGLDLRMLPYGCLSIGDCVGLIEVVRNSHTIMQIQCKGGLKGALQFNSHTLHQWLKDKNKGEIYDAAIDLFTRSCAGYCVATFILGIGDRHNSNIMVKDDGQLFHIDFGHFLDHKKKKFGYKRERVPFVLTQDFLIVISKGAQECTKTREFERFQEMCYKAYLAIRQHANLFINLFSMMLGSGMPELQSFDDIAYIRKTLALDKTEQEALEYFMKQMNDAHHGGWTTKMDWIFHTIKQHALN
Chain of SRSF protein kinase 1 (Homo sapiens) (Q96SB4 whole entry, canonical isoform): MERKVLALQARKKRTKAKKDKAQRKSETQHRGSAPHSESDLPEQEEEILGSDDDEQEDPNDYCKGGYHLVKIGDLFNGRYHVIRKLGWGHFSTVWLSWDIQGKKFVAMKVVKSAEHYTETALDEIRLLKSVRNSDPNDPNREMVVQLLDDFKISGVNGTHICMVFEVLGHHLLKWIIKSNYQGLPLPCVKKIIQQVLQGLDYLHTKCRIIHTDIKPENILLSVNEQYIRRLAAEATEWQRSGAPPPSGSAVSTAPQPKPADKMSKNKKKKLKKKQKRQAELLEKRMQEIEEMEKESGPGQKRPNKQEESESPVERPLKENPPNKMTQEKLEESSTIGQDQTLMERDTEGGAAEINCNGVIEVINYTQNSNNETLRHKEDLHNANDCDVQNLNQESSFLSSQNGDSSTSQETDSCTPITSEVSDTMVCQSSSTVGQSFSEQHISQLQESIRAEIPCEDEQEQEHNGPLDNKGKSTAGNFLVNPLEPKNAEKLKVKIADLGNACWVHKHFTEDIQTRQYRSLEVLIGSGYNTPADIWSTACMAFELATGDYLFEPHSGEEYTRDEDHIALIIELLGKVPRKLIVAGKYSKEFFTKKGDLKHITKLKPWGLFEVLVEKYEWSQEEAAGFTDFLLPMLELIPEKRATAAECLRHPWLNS
Chain of Mitogen-activated protein kinase 3 (Homo sapiens) (P27361 whole entry): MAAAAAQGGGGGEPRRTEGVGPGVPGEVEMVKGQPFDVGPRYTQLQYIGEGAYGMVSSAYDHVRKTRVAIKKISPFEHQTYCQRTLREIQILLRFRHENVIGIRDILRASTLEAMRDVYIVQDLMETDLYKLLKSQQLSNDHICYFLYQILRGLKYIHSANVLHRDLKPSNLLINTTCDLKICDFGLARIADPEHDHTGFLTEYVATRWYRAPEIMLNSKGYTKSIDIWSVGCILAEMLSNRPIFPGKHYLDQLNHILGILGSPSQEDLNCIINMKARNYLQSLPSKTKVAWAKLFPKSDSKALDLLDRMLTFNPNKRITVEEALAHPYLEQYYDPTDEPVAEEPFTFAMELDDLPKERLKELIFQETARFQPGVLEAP
Chain of Phosphatidylinositol 4-kinase beta (Homo sapiens) (Q9UBF8 2-816 limits assumed): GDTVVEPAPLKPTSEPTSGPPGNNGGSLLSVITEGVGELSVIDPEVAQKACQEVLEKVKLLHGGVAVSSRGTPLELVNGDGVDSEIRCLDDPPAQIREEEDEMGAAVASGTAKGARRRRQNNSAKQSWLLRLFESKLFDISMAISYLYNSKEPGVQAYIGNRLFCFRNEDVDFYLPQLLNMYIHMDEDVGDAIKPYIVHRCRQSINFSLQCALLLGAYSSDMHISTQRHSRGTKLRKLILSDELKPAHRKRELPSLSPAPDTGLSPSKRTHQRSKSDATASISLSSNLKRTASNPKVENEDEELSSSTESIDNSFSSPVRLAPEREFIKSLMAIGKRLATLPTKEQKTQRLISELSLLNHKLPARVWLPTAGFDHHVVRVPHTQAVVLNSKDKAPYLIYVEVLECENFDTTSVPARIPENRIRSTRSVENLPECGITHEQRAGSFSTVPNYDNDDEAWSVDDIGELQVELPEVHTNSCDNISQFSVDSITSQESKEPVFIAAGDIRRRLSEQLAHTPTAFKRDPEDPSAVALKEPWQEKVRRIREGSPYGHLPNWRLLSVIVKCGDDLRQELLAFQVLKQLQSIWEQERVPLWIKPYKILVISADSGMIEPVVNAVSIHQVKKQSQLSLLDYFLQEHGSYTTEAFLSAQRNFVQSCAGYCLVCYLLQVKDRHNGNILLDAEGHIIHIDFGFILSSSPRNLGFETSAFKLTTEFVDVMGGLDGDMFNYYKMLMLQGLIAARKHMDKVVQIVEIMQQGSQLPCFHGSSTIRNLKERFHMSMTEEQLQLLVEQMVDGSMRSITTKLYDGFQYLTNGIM
Chain of Mitogen-activated protein kinase 11 (Homo sapiens) (Q15759 whole entry): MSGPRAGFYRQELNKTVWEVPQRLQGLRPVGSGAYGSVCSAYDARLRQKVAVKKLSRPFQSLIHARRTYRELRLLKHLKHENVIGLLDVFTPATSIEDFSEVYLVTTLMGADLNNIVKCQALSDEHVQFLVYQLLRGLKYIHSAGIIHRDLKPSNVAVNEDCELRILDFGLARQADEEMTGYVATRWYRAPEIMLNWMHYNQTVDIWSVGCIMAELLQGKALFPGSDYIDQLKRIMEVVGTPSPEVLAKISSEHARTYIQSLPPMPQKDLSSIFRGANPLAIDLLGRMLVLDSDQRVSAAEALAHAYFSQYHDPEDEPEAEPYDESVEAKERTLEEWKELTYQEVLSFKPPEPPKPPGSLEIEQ
Chain of Mitogen-activated protein kinase 14 (Homo sapiens) (Q16539 whole entry): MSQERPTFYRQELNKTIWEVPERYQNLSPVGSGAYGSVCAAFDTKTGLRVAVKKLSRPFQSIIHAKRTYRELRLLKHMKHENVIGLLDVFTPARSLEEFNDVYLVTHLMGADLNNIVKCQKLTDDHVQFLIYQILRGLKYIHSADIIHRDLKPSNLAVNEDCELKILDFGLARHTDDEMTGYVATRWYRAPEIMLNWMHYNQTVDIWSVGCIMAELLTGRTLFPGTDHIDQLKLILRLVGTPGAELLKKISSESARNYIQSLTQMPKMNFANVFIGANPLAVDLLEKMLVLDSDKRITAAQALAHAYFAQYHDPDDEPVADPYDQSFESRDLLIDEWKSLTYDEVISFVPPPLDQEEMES

| SMILES | inhibition [1] | inhibition [2] | inhibition [3] | inhibition [4] | inhibition [5] | inhibition [6] | inhibition [7] | inhibition [8] | inhibition [9] | inhibition [10] | inhibition [11] | inhibition [12] | inhibition [13] | inhibition [14] | inhibition [15] | inhibition [16] | inhibition [17] | inhibition [18] | inhibition [19] | inhibition [20] |
| --- | --- | --- | --- | --- | --- | --- | --- | --- | --- | --- | --- | --- | --- | --- | --- | --- | --- | --- | --- | --- |
| CS(=O)(=O)CCNCc1ccc(-c2ccc3ncnc(Nc4ccc(OCc5cccc(F)c5)c(C(F)(F)F)c4)c3c2)o1 | 2.51% | -1.77% | -0.64% | 4.28% | 11.8% | 3.77% | 8.93% | 1.37% | 5.37% | 1.92% | 3.16% | -1.9% | -0.25% | 3.86% | 7.14% | 2.85% | 7.89% | -2.15% | -0.87% |  |
| CN1CCC(C(=O)Nc2n[nH]c3nnc(-c4ccccc4)cc23)CC1 | 7.39% | -1.72% | -1.01% | 2.08% | 5.41% | 5.95% | 5.33% | 1.73% | 5.59% | 3.05% | 3.34% | -2.38% | -0.73% | 4.88% | 4.26% | 1.61% | 1.12% |  | 1.63% |  |
| CCCN1CCC=C(c2ccc(Nc3nc(Nc4ccccc4C(N)=O)c4cc[nH]c4n3)c(C)c2)C1 | 11.3% | 4.11% | 12.7% | 4.64% | 7.87% | 2.75% | 7.8% | 4.35% | 8.15% | 3.52% | 6.14% | -2.75% | 12% | 4.1% | 19.9% | 1.79% | 17.8% | -0.01% | 0.57% | -1.7% |
| CCn1c(-c2nonc2N)nc2cnc(Oc3cccc(NC(=O)c4ccc(OCCN5CCOCC5)cc4)c3)cc21 | -0.18% | -2.67% | -1.29% | 2.01% | 5.87% | 0.84% | 1.06% | -1.34% | 4.61% | 8.56% | 3.67% | -1.96% | -3.13% | 2.83% | 3.79% | 1.26% | 3.06% | -2.56% | 3.68% | -7.57% |
| O=C1Nc2ccc(C(=O)c3ccco3)cc2C1=Cc1cc(Cl)c(O)c(Cl)c1 | 3.14% | -3.06% | 0.75% | 2.28% | 6.71% | 1.71% | 3.75% | 0.88% | 2.9% | 0.31% | 5.17% | -1.28% | 1.6% | 21.6% | 69.1% | 8.04% | 24.9% | 80.7% | 7.33% | 37.4% |
| O=C(Nc1n[nH]c2nc(-c3ccco3)c(Br)cc12)C1CC1 | 2.64% | -0.09% | -0.41% | 2.53% | 6.49% | 3.09% | 3.71% | 1.46% | 2.57% | 2.55% | 2.11% | -4.07% | -5.19% | 5.44% | 4.94% | 2.6% | 3.08% | 5.14% | 0.46% | 0.77% |
| Cc1ccc(NC(=O)c2ccnc(N3CCCC3)c2)cc1-c1ccc(C(=O)NCC2CC2)cc1 | 3.65% | -0.5% | -0.3% | 38.3% | 79.6% | 40.9% | 78.9% | 3.45% | 5.79% | 4.49% | 4.14% | -2.03% | -3.61% | 4.02% | 14.5% | 3.4% | 14.4% | -0.13% | -0.32% | -4.29% |
| CCn1c(-c2nonc2N)nc2ccncc21 | 1.29% | -2.05% | -2.78% | 2.59% | 3.78% | 2.84% | 2.34% | 0.59% | 0.17% | 2.32% | 1.43% | -3.78% | -6.35% | 0.03% | 1.86% | 2.2% | 2.13% | -4.32% | -1.27% | 4.46% |
| CS(=O)(=O)Nc1ccc(N/C=C2\C(=O)Nc3ccccc32)cc1 | -3.47% | 1.49% | 0.17% | -4.68% | -2.23% | -0.39% | 3.42% | -3.94% | -3.87% | -2.29% | -0.19% | 1.24% | 1.9% | -2.27% | -1.98% | -1.26% | -0.45% | -0.72% | -0.88% | -4.55% |
| COc1ccc(-c2nn3ncccc3c2-c2ccnc(Nc3ccc(Cl)c(C(F)(F)F)c3)n2)cc1 | 4.01% | -2.03% | -0.79% | 4.58% | 36.1% | 2.93% | 16.8% | 0.64% | 1.01% | 1.67% | 0.36% | -1.95% | -0.38% | 1% | 10.4% | -0.59% | 2.57% | 0.08% | 19.3% | -1.86% |
| COc1ccc2cc(-c3c(-c4ccncc4)nc(-c4ccc([S+](C)[O-])cc4)n3C)ccc2c1 (configuration not stated) | 0.18% | -1.39% | -1.03% | 1.72% | 8.34% | 3.87% | 7.24% | -1.65% | 3.19% | 2.2% | 2.03% | -3.09% | -4.71% | 2.81% | 3.47% | 6.86% | 3.16% | -2.26% | 0.08% | -2.02% |
| COc1cc2ncn(-c3cc(O[C@H](C)c4ccccc4Cl)c(C(N)=O)s3)c2cc1OC | 4.54% | -0.2% | 8.42% | 5.73% | 6.35% | 3.71% | 4.9% | 2.38% | 3.77% | 2.99% | 3.72% | 0.35% | 7.77% | 7.21% | 36.1% | 13.6% | 59.9% | -0.59% | 1.83% | 2.43% |
| NC(=O)c1cccc(Nc2nccc(Nc3cccc4[nH]ncc34)n2)c1 | 1.82% | 0.19% | 3.95% | 4.23% | 2.87% | -1.99% | 3.32% | -0.37% | 1.26% | -1.53% | 1.3% | 1.99% | 2.55% | -1.08% | 6.41% | 1.39% | 10.7% | 10.2% | -1.36% | 4.75% |
| CS(=O)(=O)CCNCc1nc(-c2ccc3ncnc(Nc4ccc(F)c(Cl)c4)c3c2)cs1 | 3.66% | 2.2% | 1.52% | 2.36% | 5.56% | 2.75% | 5.6% | 2.57% | 1.21% | 0.83% | 1.73% | -0.47% | 1.62% | 1.55% | 16.8% | 1.95% | 5.42% | 5.06% | -0.56% | 6.61% |
